PubChem BioAssay AID1159580 (chemical genetic matrix, 2015)
Among all 5,500 compounds or so, about 2,000 (36%) were called active. Not shown: some 18% with an inconclusive outcome. Rule as the data show it: active = normalized growth mostly below about 0.91 (no sharp cut-off); inconclusive = no clear call, values can overlap the other calls; inactive = mostly above about 0.92. The list shows a part of the results.

Assay: chemical genetic growth profiling, strain panel (AID 1159580);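 also: tested at 20 µM; growth read once vehicle control cultures reached saturation at 30 °C; 1 = growth at the plate median or of vehicle wells; lower values mean less growth of the strain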
Settings: growth OD

Measured: normalized growth

Cc1ccc(C(=O)c2ccc(CC(=O)O)n2C)cc1
inactive: S. cerevisiae deletion strains, locus YJR075W, strain HOC1, active compounds read low 1.02 | S. cerevisiae deletion strains, locus YKL009W, strain mrt4, active compounds read low 0.958 | S. cerevisiae deletion strains, locus YKL068W, active compounds read low 0.99 | S. cerevisiae deletion strains, locus YKL085W, strain MDH1 (second series), active compounds read low 0.98 | S. cerevisiae deletion strains, locus YKL085W, strain MDH1, active compounds read low 0.98 | S. cerevisiae deletion strains, locus YKL160W, strain elf1, active compounds read low 1.01 | S. cerevisiae deletion strains, locus YKL190W, strain CNB1, active compounds read low 0.996 | S. cerevisiae deletion strains, locus YKR001C, strain vps1, active compounds read low 0.946 | S. cerevisiae deletion strains, locus YKR026C, strain gcn3, active compounds read low 1.01 | S. cerevisiae deletion strains, locus YKR091W, strain srl3, active compounds read low 1 | S. cerevisiae deletion strains, locus YLL001W, strain dnm1, active compounds read low 0.981 | S. cerevisiae deletion strains, locus YLL026W, active compounds read low 1.01 | S. cerevisiae deletion strains, locus YLL041C, strain sdh2, active compounds read low 1 | S. cerevisiae deletion strains, locus YLR027C, strain aat2, active compounds read low 1.02 | S. cerevisiae deletion strains, locus YLR039C, strain RIC1, active compounds read low 0.996 | S. cerevisiae deletion strains, locus YLR058C, strain SHM2, active compounds read low 1 | S. cerevisiae deletion strains, locus YLR102C, strain apc9, active compounds read low 0.973 | S. cerevisiae deletion strains, locus YLR113W, strain HOG1, active compounds read low 0.991 | S. cerevisiae deletion strains, locus YLR221C, strain rsa3, active compounds read low 0.971 | S. cerevisiae deletion strains, locus YLR258W, strain gsy2, active compounds read low 1.01 | S. cerevisiae deletion strains, locus YLR262C, strain YPT6 (second series), active compounds read low 0.994 | S. cerevisiae deletion strains, locus YLR262C, strain YPT6, active compounds read low 1 | S. cerevisiae deletion strains, locus YLR268W, strain sec22, active compounds read low 0.918 | S. cerevisiae deletion strains, locus YLR320W, strain mms22, active compounds read low 0.958 | S. cerevisiae deletion strains, locus YLR330W, strain CHS5, active compounds read low 1 | S. cerevisiae deletion strains, locus YLR342W, strain FKS1 (second series), active compounds read low 0.997 | S. cerevisiae deletion strains, locus YLR342W, strain FKS1, active compounds read low 1.02 | S. cerevisiae deletion strains, locus YLR357W, strain rsc2, active compounds read low 1.02 | S. cerevisiae deletion strains, locus YLR370C, strain arc18, active compounds read low 1 | S. cerevisiae deletion strains, locus YLR371W, strain rom2, active compounds read low 0.978 | S. cerevisiae deletion strains, locus YLR384C, strain iki3, active compounds read low 1.01 | S. cerevisiae deletion strains, locus YLR418C, strain cdc73, active compounds read low 0.968 | S. cerevisiae deletion strains, locus YML016C, strain PPZ1, active compounds read low 1.01 | S. cerevisiae deletion strains, locus YML032C, strain rad52, active compounds read low 0.969 | S. cerevisiae deletion strains, locus YML120C, strain ndi1, active compounds read low 0.982 | S. cerevisiae deletion strains, locus YML124C, strain tub3, active compounds read low 0.981 | S. cerevisiae deletion strains, locus YMR058W, strain fet3, active compounds read low 1.02 | S. cerevisiae deletion strains, locus YMR078C, strain ctf18, active compounds read low 0.97 | S. cerevisiae deletion strains, locus YMR125W, strain sto1, active compounds read low 1.01 | S. cerevisiae deletion strains, locus YMR129W, active compounds read low 1.02 | S. cerevisiae deletion strains, locus YMR205C, strain PFK2, active compounds read low 1.01 | S. cerevisiae deletion strains, locus YMR223W, strain ubp8, active compounds read low 0.979 | S. cerevisiae deletion strains, locus YMR231W, strain pep5, active compounds read low 1.01 | S. cerevisiae deletion strains, locus YMR307W, strain GAS1, active compounds read low 0.991 | S. cerevisiae deletion strains, locus YNL067W, strain RPL9B, active compounds read low 1 | S. cerevisiae deletion strains, locus YNL071W, strain lat1, active compounds read low 1.02 | S. cerevisiae deletion strains, locus YNL153C, strain GIM3, active compounds read low 1 | S. cerevisiae deletion strains, locus YNL183C, strain NPR1, active compounds read low 0.928 | S. cerevisiae deletion strains, locus YNL209W, strain ssb2, active compounds read low 1.02 | S. cerevisiae deletion strains, locus YNL233W, strain BNI4, active compounds read low 1 | S. cerevisiae deletion strains, locus YNL248C, strain rpa49, active compounds read low 1.02 | S. cerevisiae deletion strains, locus YNL250W, strain rad50, active compounds read low 0.987 | S. cerevisiae deletion strains, locus YNL271C, strain bni1, active compounds read low 0.968 | S. cerevisiae deletion strains, locus YNL298W, strain CLA4, active compounds read low 0.95 | S. cerevisiae deletion strains, locus YNL307C, strain MCK1, active compounds read low 0.956 | S. cerevisiae deletion strains, locus YNL322C, strain KRE1 (second series), active compounds read low 1.03 | S. cerevisiae deletion strains, locus YNL322C, strain KRE1, active compounds read low 1 | S. cerevisiae deletion strains, locus YNR049C, strain mso1, active compounds read low 1 | S. cerevisiae deletion strains, locus YNR052C, strain pop2, active compounds read low 0.978 | S. cerevisiae deletion strains, locus YOL006C, strain TOP1, active compounds read low 0.969 | S. cerevisiae deletion strains, locus YOL012C, strain htz1 0.918 | S. cerevisiae deletion strains, locus YOL147C, strain pex11, active compounds read low 0.974 | S. cerevisiae deletion strains, locus YOR001W, strain rrp6, active compounds read low 0.975 | S. cerevisiae deletion strains, locus YOR061W, strain CKA2, active compounds read low 1 | S. cerevisiae deletion strains, locus YOR069W, strain VPS5, active compounds read low 0.997 | S. cerevisiae deletion strains, locus YOR070C, strain gyp1, active compounds read low 1.02 | S. cerevisiae deletion strains, locus YOR080W, strain dia2, active compounds read low 1.02 | S. cerevisiae deletion strains, locus YOR083W, strain WHI5, active compounds read low 0.974 | S. cerevisiae deletion strains, locus YOR106W, strain vam3, active compounds read low 1.04 | S. cerevisiae deletion strains, locus YOR136W, strain idh2, active compounds read low 0.989 | S. cerevisiae deletion strains, locus YOR144C, strain elg1, active compounds read low 0.979 | S. cerevisiae deletion strains, locus YOR184W, strain ser1, active compounds read low 0.956 | S. cerevisiae deletion strains, locus YOR231W, strain MKK1, active compounds read low 0.987 | S. cerevisiae deletion strains, locus YOR265W, strain rbl2, active compounds read low 1.01 | S. cerevisiae deletion strains, locus YOR270C, strain vph1, active compounds read low 0.934 | S. cerevisiae deletion strains, locus YOR290C, strain snf2, active compounds read low 1.01 | S. cerevisiae deletion strains, locus YOR316C, strain cot1, active compounds read low 0.974 | S. cerevisiae deletion strains, locus YPL051W, strain arl3, active compounds read low 1.01 | S. cerevisiae deletion strains, locus YPL055C, strain LGE1, active compounds read low 1.02 | S. cerevisiae deletion strains, locus YPL078C, strain atp4, active compounds read low 0.995 | S. cerevisiae deletion strains, locus YPL106C, strain sse1, active compounds read low 1.03 | S. cerevisiae deletion strains, locus YPL240C, strain hsp82, active compounds read low 1.03 | S. cerevisiae deletion strains, locus YPL241C, strain CIN2, active compounds read low 1 | S. cerevisiae deletion strains, locus YPL256C, strain CLN2, active compounds read low 0.969 | S. cerevisiae deletion strains, locus YPR119W, strain clb2, active compounds read low 0.975 | S. cerevisiae deletion strains, locus YPR141C, strain kar3, active compounds read low 0.985 | S. cerevisiae deletion strains, locus YPR163C, strain tif3, active compounds read low 0.984 | S. cerevisiae deletion strains, locus YPR167C, strain met16, active compounds read low 0.973 | S. cerevisiae deletion strains, strain wtn01, active compounds read low 0.973 | S. cerevisiae strains, strain wild type, active compounds read low 1
